Values joined by “and” are separate entries in the source; they are usually repeats but may differ in a detail not shown here. Equal entries are not always repeated. Some compounds were tested as several samples or in several runs, with calls that do not always agree. Active and inactive are the calls of the source. How the source made its calls: active means hit-call score of the fitted dose curve at least 0.9, where 1 is the maximum; inactive means score below 0.9.
read-out: Interleukin-8 (IL8), CXCL8 (gene 3576); experiment: BSK_3C_IL8: BioMAP Diversity Plus: 3C Assay for Interleukin-8 (IL8) Biomarker Activity (AID 2283020); details: primary human endothelial cells (HUVEC); actives raise or lower the signal
Procedure: BSK_3C is a cell-based, multiplexed-readout assay that uses umbilical vein endothelium, a human vascular primary cell, with measurements taken at 24 hours after chemical dosing in a 96-well plate.BSK_3C_IL8 is an assay component measured in the BSK_3C assay. It measures IL-8 antibody related to regulation of gene expression using ELISA technology.Data from the assay component BSK_3C_IL8 was analyzed into 1 assay endpoint. This assay endpoint, BSK_3C_IL8, was analyzed with bidirectional fitting relative to DMSO as the negative control and baseline of activity. Using a type of binding reporter, gain or loss-of-signal activity can be used to understand changes in the signaling as they relate to the gene CXCL8. Furthermore, this assay endpoint can be referred to as a primary readout, because this assay has produced multiple assay endpoints where this one serves a signaling function. To generalize the intended target to other relatable targets, this assay endpoint is annotated to the cytokine intended target family, where the subfamily is interleukins.
The levels of cell surface (or secreted, indicated by the prefix "s") biomarker endpoints were measured by ELISA. Overt cytotoxicity to cells in confluent adherent cultures (all systems other than the BT system) was assessed by measuring total protein levels using sulforhodamine B (SRB) staining in parallel cultures at the time of biomarker measurements, indicated as SRB endpoints. For proliferation assays for adherent cell types, individual cell types are cultured at sub-confluence and relative cell numbers quantified by SRB staining at time points optimized for each system (48 h: 3C and CASM3C systems; 72 h: BT and HDF3CGF systems; 96 h: SAg system). SRB was performed by staining cells with 0.1% SRB after fixation with 10% TCA and reading wells at 560 nm.Viability and proliferation of PBMC (T cells) was quantified by Alamar Blue reduction for the SAg and BT systems. For PBMC viability (referred to as PBMC Cytotoxicity within the assay endpoint names), cells were plated (75,000/well in a 96-well plate) and then chemical samples added for 1 h before addition of activators, SEB and TSST-1 (20 ng/mL final concentration each). Cells were incubated for 90 h. Then, Alamar Blue (20 uL/well) (Invitrogen, Cat DAL1100) was added for 6 h, and the plates were read with a fluorescence microplate reader at 546/580 nm (excitation/emission). For PBMC proliferation, cells were plated and activated as above but incubated for only 16 h prior to addition of Alamar Blue. Plates were read after 6 h.

Row | Structure (SMILES) | outcome | AC50
1 | CC1=CC(C)C(C=O)C(C)C1 (stereo not given) (tested in a mixture with another compound) | inactive | –
2 | CCOC(=O)C=Cc1ccccc1 | inactive | –
3 | CCCCCCCC1CCCC1=O (stereo not given) | – | 25.2 µM (active)
4 | CCCCCCCCCC(=O)OCC | – | 33.2 µM (active)
5 | c1ccc(OCCOc2ccccc2)cc1 | inactive | –
6 | CC1(C)[C@H](C=C(Cl)Cl)[C@H]1C(=O)OCc1cccc(Oc2ccccc2)c1 | inactive | –
7 | COC(=O)c1ccc(C(=O)OC)cc1 | inactive | –
8 | C=C(C)C(N)=O | inactive | –
9 | COc1ccccc1NC(=O)CC(C)=O | inactive | –
10 | CC=CC(=O)C1=C(C)C=CCC1(C)C | inactive | –
11 | CC(C)(CO)CO | inactive | –
12 | CCCCOCCOCCO | inactive | –
13 | Nc1ccc(N)c([N+](=O)[O-])c1 | inactive | –
14 | OCC(F)(OC(F)(F)C(F)(OC(F)(F)C(F)(F)C(F)(F)F)C(F)(F)F)C(F)(F)F (stereo not given) | inactive | 6.2 µM (active)
15 | CC(=O)OCC=C(C)CCC=C(C)CCC=C(C)C | inactive | –
16 | O=S(=O)(O)C(F)(F)C(F)(F)OC(F)(F)C(F)(F)F | inactive | 5.95 µM (active)
17 | O=C(O)C(F)(F)OC(F)(F)C(F)(F)OC(F)(F)C(F)(F)C(F)(F)C(F)(F)F | inactive | –
18 | O=C1OC2(c3ccc(O)cc3Oc3cc(O)ccc32)c2ccccc21 | – | 20 µM (active)
19 | CC(C)CCCC(C)(C)O | inactive | –

Row | Structure (SMILES) | outcome | AC50
20 | CCC(=O)OCC=Cc1ccccc1 | inactive | –
21 | CC/C(=C(\c1ccccc1)c1ccc(OCCN(C)C)cc1)c1ccccc1 | – | 8.78 µM (active) and 8.48 µM (active)
22 | CC(C)(C)c1cccc(O)c1 | inactive | –
23 | C=C(C)C(=O)OCCC(F)(F)C(F)(F)C(F)(F)C(F)(F)C(F)(F)C(F)(F)C(F)(F)C(F)(F)F | inactive | –
24 | CC(=O)OC(C)(C)C1CC=C(C)CC1 (stereo not given) | inactive | –
25 | C=C(F)C(=O)OC(C(F)(F)F)C(F)(F)F | inactive | –
26 | O=C(O)C(F)(F)C(F)(F)C(F)(F)C(F)(F)C(F)(F)C(F)(F)C(F)(F)C(F)F | inactive | –
27 | O=S1(=O)CC(Cl)(Cl)C(Cl)(Cl)C1 | – | 0.548 µM (active)
28 | NC(=O)c1c(Cl)cccc1Cl | inactive | –
29 | C#C[C@]1(O)CC[C@H]2[C@@H]3CCc4cc(O)ccc4[C@H]3CC[C@@]21C | – | 5.33 µM (active)
30 | CC(C)Cc1ccc(C(C)C(=O)O)cc1 (stereo not given) | – | 0.0158 µM (active)
31 | C=CC(=O)OCC(CO)(COC(=O)C=C)COC(=O)C=C | – | 0.303 µM (active)
32 | CCOC(=O)CCCCCCCCC(=O)OCC | inactive | –
33 | CC(=O)CCC=C(C)CCC=C(C)C | inactive | –
34 | CCCO[Si](OCCC)(OCCC)OCCC | inactive | –
35 | C=C1CC/C=C(\C)CC[C@@H]2[C@@H]1CC2(C)C | – | 30.6 µM (active)
36 | CCn1cc(C(=O)O)c(=O)c2ccc(C)nc21 | inactive | –
37 | CC(=O)c1ccc(C)cc1 | inactive | –
38 | CCCCCCCCCCCCS | – | 20 µM (active)

Source: PubChem BioAssay (EPA / NIEHS)
